ATXN2 expr inh: Primary qHTS for Inhibitors of ATXN expression; HEK-293 ATXN2-luciferase reporter, luminescence, 24 h; Potency, µM (highest dose often 57 µM), for inactives: at the top dose activity change, negative = inhibition, actives largely listed as inhibitors; actives 0.72% (n = 360,000); AID 1745845, 2022; further: potency means the concentration at half of the fitted maximal effect; on the % scale 0 is the no-effect control and ±100 the full control effect; nearly all actives have a fitted effect of over 55% in size
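qHTS (up to 57 uM final) was run with 24 h compound exposure of reporter cells at 37 °C. Each well was multiplexed: SteadyGlo luminescence measured ATXN2-luciferase expression after a fluorogenic Gly-Phe-AFC viability readout (25 uM final).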
MCF10A rerep: A quantitative high throughput screen for small molecules that induce DNA re-replication in MCF 10a normal breast cells. MCF 10A DNA re-replication, Hoechst nuclear intensity, 48 h. Potency, µM (series often up to 46.1 µM), inactives show at the top dose activity, positive = re-replication, usual class: activators. actives 2.9% (n = 350,000). AID 624296, 2012; further: potency means the concentration at half of the fitted maximal effect; % of control where 0% means no effect; nearly all actives have a fitted effect of over 50% in size
SW480 rerep: A quantitative high throughput screen for small molecules that induce DNA re-replication in SW480 colon adenocarcinoma cells | SW480 DNA re-replication, Hoechst DNA content imaging, 48 h | Potency, µM (series often up to 46.1 µM), for the others: top-dose re-replication activation, hits mostly activators | actives 1.8% (n = 340,000) | AID 624297, 2012; further: potency means the concentration at half of the fitted maximal effect; % of control where 0% means no effect; nearly all actives have a fitted effect of over 55% in size
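DNA re-replication was detected as more nuclei of elevated Hoechst intensity after 48 hr exposure to compound (23 nL pinned per well of 250 cells).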
PINK1 modulator: A Quantitative High throughput Screen to Identify Chemical Modulators of PINK1 Expression. PINK1 immunofluorescence, high-content cytometry, 24 h. Potency, µM (top dose mostly 76.6 µM), for inactives: at the top dose activation (PINK1 increase), actives largely listed as activators. actives 0.2% (n = 410,000). AID 624263, 2012; active means well fitted activation curve with a large enough effect; inconclusive means small, poorly fitted or top-dose-only effect; cell line not stated here; further: potency means the concentration at half of the fitted maximal effect; % of control where 0% means no effect; nearly all actives have a fitted effect of over 65% in size
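Cells are seeded, rested 12 hours, then given compound at five concentrations or DMSO for 24 hours. After fixation, blocking and antibody staining, PINK1 amount and mitochondrial localization are scored; CCCP serves as control.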
S2 tox: Viability Counterscreen for Primary qHTS for Inhibitors of ATXN expression; Potency, µM (top dose mostly 56.7 µM), most hits filed as cytotoxic; AID 651635, 2014; actives 0.49% (n = 400,000); S2 cells (HEK-293 line with an ATXN2-luciferase reporter) viability, CellTiter-Fluor protease fluorescence, 24 h; further: potency means the concentration at half of the fitted maximal effect; nearly all actives have a fitted effect of over 40% in size
IL1B secr inh: qHTS for Inhibitors of Inflammasome Signaling: IL-1-beta AlphaLISA Primary Screen. activity change, % at 57.5 µM. THP-1 LPS/ATP IL-1B secretion, AlphaLISA, 16 h; hits give low values. actives 4.7% (n = 360,000); in the data active means activity change below about -50%; inconclusive means mostly about -30% to -49%; further: on the % scale 0 is the no-effect control and ±100 the full control effect
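Secreted IL-1B measured by AlphaLISA bead assay after 16 h compound exposure of THP-1 cells; compounds (final up to 57.5 uM) added 1 h before LPS (250 ng/mL) and ATP (1.25 mM) stimulation; lower signal means less secretion.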
The depositor's hits bear a star; i = inactive; u = inconclusive; x = not tested or not shown; ! = not active in a repeat; [ ] = remark or other dose. This is a sample that favours compounds with a hit; in the whole collection about 7.1% have one here. Unless noted, the call rests on the fitted dose curve; in most records, active means well fitted curve in the direction sought with a large enough effect; inconclusive means small, poorly fitted or top-dose-only effect, or another doubt; inactive means no such curve, though single readings can be large; an effect the other way counts as inactive or inconclusive.

SMILES	ATXN2 expr inh	MCF10A rerep	SW480 rerep	PINK1 modulator	S2 tox	IL1B secr inh
FC(F)(F)Oc1ccccc1C(c1nnnn1Cc1ccccc1)N1CCN(C/C=C/c2ccccc2)CC1 (centres undefined)	-15.7%	x	x	4.3%	i	-55.3*
O=C(CSc1ncnc2c1cnn2-c1ccc(F)cc1)NCC1CCCO1 (centres undefined)	-35.4%	4.8%	u	0.6%	i	-17.0
NS(=O)(=O)c1ccc(Sc2ccc3ccccc3c2)nc1	-22.5%	11.1%	7.2%	1.4%	i	-88.2*
Cn1c(-c2c(N)n(CCCc3ccccc3)c3nc4ccccc4nc23)nc2ccccc21	-20.9%	u	16.4µM*	-0.2%[38.3 µM]	x	u
O=CN1CCCN(C(=O)c2cc(NC(=O)c3ccccc3)cc3ncn(C4CCCC4)c23)CC1	x	x	x	-0.4%	i	x
O=C(NCc1ccc(Cl)cc1)C1CCN(S(=O)(=O)c2ccc(F)cc2)CC1	-19.5%	10.9%	u	-2.6%	u	-63.8*
COCCCn1c(=N)c(C(=O)NCC2CCCO2)cc2c(=O)n3cccc(C)c3nc21 (centres undefined)	-23.2%	13µM*	6.51µM*	-0.3%	x	6.0
COc1ccc(C(=O)OCc2c(-c3ccccc3)ncc3ccccc23)cc1	0.0%	16.4µM*	14.6µM*	4.3%	u	0.0
COc1cc(-c2noc(-c3ccc(N(C)C)c([N+](=O)[O-])c3)n2)cc(OC)c1OC	1.2%	x	x	0.1%	i	x
COC(=O)c1c(-c2ccc(Cl)cc2)noc1N1CCN(c2cccc(OC)c2)CC1	1.4%	x	x	-0.2%	i	x
COc1cc(Cl)c(C)cc1NC(=O)CSCc1nc(-c2ccc(OC)c(OC)c2)no1	x	x	x	-3.8%	x	x
COc1ccc(CNC(=O)C(CCSC)NS(=O)(=O)c2ccc3c(c2)oc(=O)n3C)cc1 (centres undefined)	x	x	x	0.2%	x	x
COc1ccc(CNCc2cc(Cl)ccc2O)cc1	2.5%	-7.2%	-8.4%[9.22 µM]	8.9%	i	x
CNC(=O)C(=O)NCC1CCCN1S(=O)(=O)c1cccs1 (centres undefined)	20.7%	7.5%	23.1µM*	2.8%	i	35.4
COc1ccc(-n2nnc3c(SCC(=O)N4CCCc5ccccc54)ncnc32)cc1	-1.7%	-2.7%	11.6µM*	-1.6%	i	-9.5
C=CCCN(C(CC(C)C)C(=O)OC)S(=O)(=O)c1ccccc1Br (centres undefined)	3.2%	u	-1.7%[9.22 µM]	2.4%	i	37.9
OCCC1CN(Cc2nc(-c3ccccc3)cs2)CCN1Cc1ccc(F)cc1 (centres undefined)	-26.4%	u	9.8%	0.0%	i	-75.8*
COc1ccc(Br)cc1S(=O)(=O)NCc1ccccn1	5.8%	u	1.9%	0.7%	i	2.8
CCN1CCN(S(=O)(=O)c2ccc(Cl)c(C(=O)NC3CC3)c2)CC1	3.7%	-0.5%	-4.6%	0.3%	u	2.2
O=C1CN(C(=O)CSc2nnnn2C2CC2)c2ccccc2N1	3.2%	-5.7%	-6.4%	4.9%	i	-15.7
C[C@H](NC(=O)c1nc[nH]c1C(=O)N[C@@H](CCCCNC(=O)OC(C)(C)C)C(=O)OC(C)(C)C)c1ccccc1	u	22.6%	u	0.0%	u	-52.3*
C=CCNc1nc(Nc2ccc(OC)c(OC)c2)c2sc(-c3ccccc3)cc2n1	0.0%	x	x	1.8%	i	-108.3*
COc1cccc2sc3cc(NCc4ccc5c(c4)OCO5)ccc3c(=O)c12	-7.0%	4.11µM*	u	-1.9%	i	u
O=C(/C=C/c1ccc(Cl)cc1Cl)NCCSc1ccccc1	24.8%	u	-7.6%	u	i	-88.3*
Oc1c(Cl)cc(Cl)c2cccnc12	24.3µM*!	6.68µM*	3.76µM*	7.7%	u	125.9
SMILES	ATXN2 expr inh	MCF10A rerep	SW480 rerep	PINK1 modulator	S2 tox	IL1B secr inh
C[C@@H](NC(=O)c1nc[nH]c1C(=O)NCCCCCNC(=O)OC(C)(C)C)c1ccccc1	-0.3%	-8.9%	-0.6%	0.7%	u	6.8
O=C1CC(c2ccccc2)=Nc2ccccc2N1	30.6%	7.8%	-3.6%	x	i	14.5
CCOC(=O)C1Nc2ccccc2C2C(O)C(O)CC12 (centres undefined)	-33.6%	19.2%	u	6.0%	u	26.7
CN(Cc1ccccc1)C(=O)c1cccc(NC(=O)c2nsc3ccccc23)c1	-10.3%	x	x	0.5%	i	x
CCc1ccc(S(=O)(=O)c2nnn3c2nc(NCCNC(C)=O)c2ccccc23)cc1	-17.3%	-22.9%	-4.1%	0.0%	i	-63.7*
COc1cccc(N2CCN(c3c(C#N)c(C(F)(F)F)nn3C)CC2)c1	2.3%	-7.4%	-1.5%	-0.3%	i	-50.6*
Cn1nccc1C(=O)NCc1ccc2c(c1)CCN2C(=O)c1ccc(F)cc1	x	x	x	-0.3%	x	x
COc1cc(SC)ccc1C(=O)Nc1ccc(C)cc1	100.9%	1.6%	6.3%	-0.8%	i	-56.7*
CCn1ncc(Br)c1C(=O)Nc1ccc(C(C)C)cc1	4.3%	u	u	11.8%	i	-85.0*
COc1cc(/C=C/C(=O)c2ccc3c(c2)OCCO3)cc(Br)c1OCC(=O)N(C)C	20µM*	u	4.61µM*	-2.2%	28.2µM*	-104.1*
Cc1cccc(CNC(=O)c2sc3ncnc(N(C)C4CCCCC4)c3c2C)c1	u	x	x	4.8%	u	x
O=C(NCC1CCN(Cc2ccccc2F)CC1)Nc1ccccc1F	6.7%	0.2%	18.3%	-0.1%	i	0.0
Cc1ccc(NC(=O)c2nc(S(=O)(=O)Cc3ccccc3)ncc2Cl)cc1	u	u	20.2%	-0.6%	u	-103.4*
COc1ccc(C(C)=O)cc1CSc1nc2ccccc2c(=O)n1-c1ccccc1	u	23.1%	0.5%	12.4%	x	0.0
CNC(=O)C1CCC(Cn2c(=O)c3sccc3n(CC(=O)N3CCCC(C)C3)c2=O)CC1 (centres undefined)	0.6%	x	x	-1.7%	u	x

High-throughput results deposited in PubChem BioAssay by National Center for Advancing Translational Sciences (NCATS).
